An excerpt weighted towards active compounds, which were near 1.8% of everything screened.
CIT2 TOR yeast: modulators of CIT2-GFP expression in yeast, primary screen, S. cerevisiae, GFP fusion, multiplex flow cytometry, MLPCN library; 320,000 tested, 0.065% active; AID 2029, 2009; GFP response vs DMSO, % at 10 µM; S. cerevisiae CIT2-GFP strain, 3 h; 100 means same as DMSO wells;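 active = GFP response relative to DMSO above a set limit, near the screen mean plus 3 SD, cut at about 150% in these data; inconclusive = Fewer than 70 cells measured for a yeast strain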;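 note: ratio of well median GFP fluorescence to mean of DMSO wells on the plate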
MEP2-GFP yeast: modulators of MEP2-GFP levels in yeast, primary screen, S. cerevisiae, multiplex flow cytometry, MLPCN library | S. cerevisiae MEP2-GFP strain, 3 h; 100% = DMSO control level | GFP response vs DMSO, % at 10 µM | 330,000 tested, 0.51% active | AID 2016, 2009;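 active = GFP response versus DMSO above a set limit, roughly screen mean plus 3 SD, cut at about 180% in these data; inconclusive = fewer than 70 cells counted for a yeast strain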;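 note: median GFP fluorescence of the barcode-gated MEP2-GFP cells per well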
AGP1-GFP MLPCN: modulators of AGP1-GFP expression in yeast TOR pathway, primary screen, cell-based, multiplex flow cytometry, S. cerevisiae, MLPCN library | GFP response vs DMSO, % at 10 µM | AID 2066, 2009 | 320,000 tested, 0.02% active | 3 h; GFP as percent of DMSO wells;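 active = GFP response relative to DMSO above a set limit, near screen average plus 3 SD, cut at about 150% in these data; inconclusive = fewer than 70 cells counted for the yeast strain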;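 note: median GFP channel fluorescence of the gated AGP1 strain per well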
Myeloid diff MLP: induction of myeloid progenitor differentiation, primary screen, cell-based, flow cytometry, MLPCN library; ER-HoxA9 myeloid progenitors, lysozyme-GFP differentiation; calls only at 10 µM; 360,000 tested, 1% active; AID 624256, 2012;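 active = normalized GFP-positive differentiation at or above the plate's own cutoff, the solvent-only control mean plus 3 SD; inconclusive = no clear call, values can overlap the other calls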;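 note: cells exposed to compound for four days before flow analysis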
RPL19A TOR yeast: RPL19A-GFP expression modulators in yeast, primary screen, cell-based, S. cerevisiae, multiplex flow cytometry, MLPCN | 330,000 tested, 0.3% active | percent response vs DMSO, % at 10 µM | S. cerevisiae RPL19A-GFP strain, 3 h; active compounds read low | AID 2025, 2009;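 active = percent response vs DMSO below 50%; inconclusive = fewer than 70 events counted for the yeast strain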;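 note: median channel GFP fluorescence of the barcoded RPL19A-GFP strain; lower means less RPL19A-GFP as with rapamycin TOR inhibition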
LAP4-GFP MLPCN: modulators of LAP4-GFP expression in yeast, primary screen, S. cerevisiae, multiplex flow cytometry, MLPCN library; 3 h; median GFP as percent of DMSO wells; GFP response vs DMSO, % at 10 µM; 320,000 tested, 0.34% active; AID 2023, 2009;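 active = GFP response vs DMSO above a set limit, about the screen mean plus 3 SD, cut at about 150% in these data; inconclusive = under 70 cell events counted for the yeast strain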
Myeloid diff CP1: inducers of myeloid progenitor differentiation, confirmation, cell-based, GFP/Mac1 flow cytometry, cherry pick 01 | shares compounds with Myeloid diff MLP | ER-HoxA9 myeloid progenitors, GFP/Mac1 double-positive flow | calls only | 2,300 tested, 2% active | AID 651706, 2012;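 active = share of green or green-and-red cells above 9 and 9% in run 1 or 4 and 3% in run 2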
GFP autofluor: compound fluorescence in myeloid differentiation counter-screen; shares compounds with Myeloid diff MLP; ER-HoxA9 myeloid progenitors, no estrogen, GFP autofluorescence flow cytometry; vehicle wells 0%, positive control 100%; fluorescence response, % (test concentration not listed); 2,300 tested, 7.4% active;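 active = over 5% cells positive for green fluorescent reporter, or over 2% positive for both it and APC stain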
Of the large screens only hits and unclear results are named; the others gave an inactive call (follow-up assays come after a bar, where shown).

CCOc1cc(N2CCOCC2)c(OCC)cc1NC(=O)CN1C(=O)NC2(CCCCC2C)C1=O (stereo unspecified)	none (no result: CIT2 TOR yeast, MEP2-GFP yeast, AGP1-GFP MLPCN, RPL19A TOR yeast, LAP4-GFP MLPCN)
Cc1ccc(C)c(OCc2nnc(N)s2)c1	none (no result: RPL19A TOR yeast) | Myeloid diff CP1 inactive | GFP autofluor inactive
O=C(C1CC1)N1CCc2cc(Br)cc(S(=O)(=O)NCc3ccco3)c21	none
O=[N+]([O-])c1cccc(/C=C/c2nc(C=Nc3ccccc3)c(O)o2)c1	none (no result: CIT2 TOR yeast)
CC(Sc1nc2ccccc2n1C)C(=O)NC(c1ccccc1)c1ccccc1 (stereo unspecified)	none
CCOC(=O)c1ccc(CSc2ncn[nH]2)o1	none (no result: CIT2 TOR yeast) | Myeloid diff CP1 inactive | GFP autofluor inactive
Cc1nc(SCC(=O)Nc2ccccc2C(F)(F)F)c2c(=O)n(C)c(=O)n(C)c2n1	Myeloid diff MLP active | Myeloid diff CP1 inactive | GFP autofluor inactive
CCCOc1ccc(/C=c2\sc3nc(-c4ccco4)nn3c2=O)cc1OCC	none
CN1CCN(CC(=O)NN(Cc2ccccc2)c2ccccc2)CC1	none
COc1ccc(NC(=O)C2CCCC2)cc1	none
Cc1c(C2(O)CCCCC2)[nH]c2ccc(C#N)cc12	none
CC(=O)c1c(C)[nH]c(C(=O)NNC(=O)COc2cc(C)ccc2C(C)C)c1C	none | Myeloid diff CP1 inactive | GFP autofluor inactive
OC1(CN2CCOCC2)C2CN3CCN(C2)CC1(c1ccccc1)C3 (stereo unspecified)	Myeloid diff MLP active | Myeloid diff CP1 inactive | GFP autofluor inactive
Cc1ccc(NC2=CC(=O)C(=O)c3ccccc32)c(C)c1	Myeloid diff MLP active | Myeloid diff CP1 inactive | GFP autofluor 3.1
CCn1c(Sc2ccc([N+](=O)[O-])cn2)nnc1-c1ccco1	none | Myeloid diff CP1 inactive | GFP autofluor inactive
O=C(NCC(=O)N1CCN(c2ccccc2O)CC1)C1CCCCC1	none
CC(=O)CC(=O)NC(=NC1CCCCC1)Nc1nc(C)cc(C)n1	Myeloid diff MLP active | Myeloid diff CP1 inactive | GFP autofluor inactive
O=S(=O)(c1ccc(=S)[nH]c1)N1CCCC1	Myeloid diff MLP active | Myeloid diff CP1 inactive | GFP autofluor 62
COc1ccc(N2CCN(Cc3nc4c(c(=O)n(C)c(=O)n4C)n3Cc3cccc(C)c3)CC2)cc1	none | Myeloid diff CP1 inactive | GFP autofluor inactive
O=C(CSc1nnc(-c2ccco2)o1)NC1CCCCCC1	none
COc1ccc(C(=O)Nc2cccc(-c3ccc4nncn4n3)c2)cc1	none
COC(=O)CC1Nc2ccccc2SC1=O (stereo unspecified)	none | Myeloid diff CP1 inactive | GFP autofluor inactive
Nc1cc(Cl)ccc1N1CCCC1	none
COc1ccc([C@H]2CC(=O)C=C(c3ccc4ncccc4c3)C2)cc1	none
COc1cccc(Nc2nc(N)nc(-c3oc4ccccc4c3C)n2)c1	none (no result: RPL19A TOR yeast)
COc1ccc2c(c1)[n+](=O)c(C(C)=O)c(C)n2[O-]	none
COc1ccccc1NC(=O)N1CCN(c2ccccc2F)CC1	none (no result: CIT2 TOR yeast) | Myeloid diff CP1 inactive | GFP autofluor inactive
COc1ccc(Br)cc1CN(C)C(=O)C1=CC=CN2CCS(=O)(=O)N=C12	none | Myeloid diff CP1 inactive | GFP autofluor inactive
O=C(O)c1ccc(-c2cccc(-c3nn4c(=O)cc(N5CCNCC5)nc4s3)c2)cc1	none (no result: CIT2 TOR yeast, MEP2-GFP yeast, AGP1-GFP MLPCN, RPL19A TOR yeast, LAP4-GFP MLPCN)
NC(=O)c1nsc(C(=O)N(Cc2ccco2)C(C(=O)NCC2CCCO2)c2ccc(O)cc2)c1N (stereo unspecified)	none
COc1ccc(Br)cc1CN(C)C(=O)c1ccncc1	none
Cc1ccc(NC(=O)CSc2ncnc3ccccc23)cc1S(=O)(=O)N1CCCCCC1	Myeloid diff MLP active | Myeloid diff CP1 inactive | GFP autofluor inactive
Cc1ccnc(NC(=O)c2ccc([N+](=O)[O-])o2)c1	Myeloid diff MLP active | Myeloid diff CP1 inactive | GFP autofluor inactive
O=C(CN1C(=O)C2CCCCC2C1=O)N1CCN(c2ccccc2)CC1 (stereo unspecified)	none
C/C(N)=C(/C#N)C(=O)COC(=O)c1cc(C)n(-c2ccc(F)cc2)c1C	Myeloid diff MLP active | Myeloid diff CP1 active | GFP autofluor inactive
CC1CCN(C(=S)Nc2cccc(S(=O)(=O)N(C)C)c2)CC1	Myeloid diff MLP active | Myeloid diff CP1 inactive | GFP autofluor inactive
O=C(Nc1ccccn1)c1ccc([N+](=O)[O-])o1	none
CCCCCC(=O)Nc1sc(C)c(C)c1C#N	none | Myeloid diff CP1 inactive | GFP autofluor inactive
CC(=O)OCC1OC(OC2C[C@]3(C)C(CC(O)C4C([C@](C)(CCC=C(C)C)OC5OC(CO)C(O)C(O)C5O)CC[C@]43C)[C@@]3(C)CCC(O)C(C)(C)C23)C(O[C@@H]2OC(C)C(O)C(O)C2O)C(O)C1O (stereo partly specified)	none
CCOC(=O)c1c(C)c(C(=O)NCc2ccco2)c(C)n1C	none
O=C(NCCN1CCC(n2c(=O)[nH]c3ccccc32)CC1)c1cccnc1	none (no result: CIT2 TOR yeast, MEP2-GFP yeast, AGP1-GFP MLPCN, RPL19A TOR yeast, LAP4-GFP MLPCN)
N=C1S/C(=C\c2ccco2)C(=O)N1c1ccc2c(c1)OCO2	none
Oc1c(C(c2ccco2)N2CCOCC2)sc2ncnn12 (stereo unspecified)	none
Cc1cc(=O)[nH]c2c(C)cc(S(=O)(=O)N3CCCCC3)cc12	none
CCOC(=O)[C@H]1[C@H]2COc3cc(OC)ccc3[C@@H]2N2C(=O)CN(CCc3c[nH]c4ccccc34)C(=O)[C@@]12C	none | Myeloid diff CP1 inactive | GFP autofluor inactive
COc1cccc(/C=N/NC(=O)c2cc(-c3cccn3C)n[nH]2)c1O	none | Myeloid diff CP1 inactive | GFP autofluor inactive
COCCN(C(=O)CSc1n[nH]c(-c2ccc(OC)cc2)n1)c1c(N)n(Cc2ccccc2)c(=O)[nH]c1=O	Myeloid diff MLP active | Myeloid diff CP1 inactive | GFP autofluor inactive
O=C(NC(=S)Nc1ccc2oc(=O)ccc2c1)c1cccc(F)c1	none
CN(C(=O)C(C)(C)C)c1ccc(OCC(=O)N2CCc3ccccc3C2)cc1	none

Assay outcomes as filed in PubChem.
